# Only some compounds are listed: those with a hit (about 1.7% of all), similar ones and a draw of the others.
# Myeloid diff 2 = promotes myeloid progenitor differentiation | ER-HoxA9 myeloid progenitors, lysozyme-GFP differentiation, flow cytometry | calls only at 10 µM | 1% of 360,000 active | AID 624256;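 active = normalized GFP-positive differentiation at or above the plate's own cutoff, the solvent-only control mean plus 3 SD; inconclusive = no clear call, values can overlap the other calls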;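 note: cells exposed to compound for four days before flow analysis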
# TLR9-MyD88 inh = TLR9-MyD88 interaction inhibition; Q9NR96+Q99836; CHO BLA complementation TLR9-MyD88, CCF4 FRET ratio; inhibition, % at 4.98 µM; 0.21% of 340,000 active;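 active = inhibition above the mean over all tested compounds plus 3 SD, cut at about 21% in these data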;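 note: 0% = DMSO only wells and 100% = clavulanate BLA inhibitor control wells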
# TLR4 MyD88 comp = inhibitors of human TLR4-MyD88 binding | O00206+Q99836 | HeLa CL3-4 TLR4/MyD88 BLA complementation, FRET ratio | inhibition, % at 8.4 µM | 0.18% of 200,000 active; in the data active = inhibition above about 25%;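 note: 0% = vehicle and 100% = reference inhibitor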
# ABCB6 inh MLPCN = blocks the human ABCB6 transporter | K562-ABCB6 porphyrin accumulation, flow cytometry, 1 h; stronger effect = lower value | fluorescence ratio to DMSO, % at 10 µM | 0.19% of 360,000 active;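 active = fluorescence ratio to DMSO below 75%, the collection mean minus 3 SD; inconclusive = too few cells collected in the well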;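 note: signal is porphyrin accumulated inside mitochondria; 100% equals median channel fluorescence of DMSO control wells; lower ratio means ABCB6 inhibition with less porphyrin fluorescence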
# NOD2 RIPK2 PPI = NOD2-RIPK2 protein interaction inhibition; O43353; CHO BLA complementation NOD2-RIPK2, CCF4 ratio; inhibition, % at 4.98 µM; 0.38% of 360,000 active; in the data active = inhibition above about 21%;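 note: 0% = vehicle only and 100% = reference blocker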
# Myeloid diff CP1 = promotes myeloid progenitor differentiation; shares compounds with Myeloid diff 2; ER-HoxA9 myeloid progenitors, GFP/Mac1 double-positive flow; calls only; 2% of 2,300 active; AID 651706;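 active = share of green or green-and-red cells above 9 and 9% in run 1 or 4 and 3% in run 2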
# GFP autofluor = counter-screen for myeloid differentiation promoters: compound fluorescence. shares compounds with Myeloid diff 2. ER-HoxA9 myeloid progenitors, no estrogen, GFP autofluorescence flow cytometry; vehicle wells 0%, positive control 100%. fluorescence response, % (test concentration not listed). 7.4% of 2,300 active. AID 651707;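 active = over 5% cells positive for green fluorescent reporter, or over 2% positive for both it and APC stain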;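 note: range taken on the double positive population between DMSO and positive control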
# NOD2 RIPK2 conf = confirmation of human NOD2-RIPK2 interaction inhibitors. inhibition, % at 4.98 µM. AID 624370. shares compounds with NOD2 RIPK2 PPI. CHO cells, NOD2-RIPK2 BLA complementation, CCF4 FRET. 70% of 1,200 active;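 active = mean inhibition across replicates above a set limit taken from the earlier primary screen, cut at about 21% in these data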;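 note: 0% = DMSO-only wells and the high end = clavulanate BLA-blocked wells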
# NOD2 BLA counter = hits BLA reporter in NOD2-RIPK2 inhibitor counterscreen | shares compounds with NOD2 RIPK2 PPI | CHO BLA reporter, CCF4 FRET ratio | inhibition, % at 4.98 µM | 57% of 1,200 active;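 active = mean inhibition above the low-control mean inhibition plus three low-control SD, cut at about 11% in these data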;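 note: 0% = DMSO only wells and 100% = clavulanate high control wells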
# Active calls of the source: *; i = inactive; ? = inconclusive; / = no result shown; + = active, no number.
SMILES,Myeloid diff 2,TLR9-MyD88 inh,TLR4 MyD88 comp,ABCB6 inh MLPCN,NOD2 RIPK2 PPI,Myeloid diff CP1,GFP autofluor,NOD2 RIPK2 conf,NOD2 BLA counter
Cc1ccc(-n2c(C)nc3ccccc3c2=O)cc1C,i,-12,7,105,-3,/,/,/,/
ClCCN(CCCl)c1ccc(C=Cc2ccncn2)cc1,?,/,/,113,63*,/,/,47*,60*
COC(=O)C1=C(c2cc3ccccc3s2)C[C@@H]2CC[C@H]1N2C(=O)N1CCOCC1,i,2,/,101,4,i,0,/,/
COc1ccc(-n2c(/C=C/c3ccc(O)cc3)nc3ccccc3c2=O)cc1,i,-3,/,118,16,/,/,/,/
N#CC1=C(N)Oc2c(c(=O)sc3ccccc23)C1c1cccnc1 (stereo not drawn),?,0,-4,97,22*,/,/,1,-3
CCOC(=O)C1CCCN(c2ccc([N+](=O)[O-])c3nonc23)C1 (stereo not drawn),+,-9,3,115,6,i,58*,/,/
CCn1c(O)c(C=Nc2ccc(N3CCOCC3)c(Br)c2)c(=O)n(CC)c1=S,i,6,-3,103,4,/,/,/,/
CCCNC(=O)N1[C@H]2CC[C@@H]1C(C(=O)OC)=C(c1ccc3ccccc3c1)C2,i,-22,/,99,-1,i,0,/,/
COC(=O)[C@@]1(Sc2ccc(C)cc2)CC(=O)N(P(=O)(OC)OC)[C@@H]1c1ccccc1,i,/,/,97,-8,/,/,/,/
CCN(CC)c1ccc(C=C2C(=O)N(C)C(=S)N(C)C2=O)o1,i,5,-1,118,-3,/,/,/,/
O=C(Nc1cccc(OC(=O)N2CCCCC2)c1)N1CCCCC1,i,0,5,100,2,i,0,/,/
CCOC(=O)C(C)Oc1cc(C)cc2oc(=O)c3c(c12)CCCC3 (stereo not drawn),i,-8,0,101,14,i,0,/,/
CCC1C2CC3C4N(C)c5ccccc5C45CC(C2C5O)N3C1O (stereo not drawn),i,/,/,100,-3,/,/,/,/
CC1=CC2OC3CC4OC(=O)C=CC=CC(C(C)O)OCC(O)C(C)CC(=O)OCC2(CC1O)C4(C)C31CO1 (stereo not drawn),/,-3,/,91,22*,/,/,21*,0
CCC(CC)NCc1c[nH]c2ccccc12,+,0,1,101,-11,i,0,/,/
CC1=CC2OC3CC4OC(=O)C=CC=CC(=O)OCCC(C)C(O)C(=O)OCC2(CC1O)C4(C)C31CO1 (stereo not drawn),?,-11,/,98,29*,/,/,28*,-7
Cc1ccc(-n2c(O)c(C=NCCN3CCNCC3)c(=O)[nH]c2=S)cc1,i,-5,/,100,5,/,/,/,/
CC(O)C1C=CC=CC(=O)OC2CC3OC4C5OC5(C)CCC4(COC(=O)C4OC4(C)C(O)CO1)C2(C)C31CO1 (stereo not drawn),?,3,/,99,29*,/,/,21*,-5
COc1ccc(CC(=O)N2CCN(C)CC2)cc1,i,4,11,91,2,i,0,/,/
CC(=O)c1ccc(OC(NC(=O)c2ccco2)C(Cl)(Cl)Cl)cc1 (stereo not drawn),+,-6,-3,90,9,i,0,/,/
CC(=O)Nc1ccc([As](=O)(O)c2ccc([N+](=O)[O-])cc2)cc1,i,5,/,101,3,i,0,/,/
CCN(CC)c1ccc(/C=C/[N+](=O)[O-])cc1,i,20,20,120,44*,/,/,54*,28*
COC(=O)C1=C(c2ccc(OC(F)(F)F)cc2)C[C@@H]2CC[C@H]1N2C(=O)NC1CCCCC1,i,3,/,92,3,i,0,/,/

# Screens as filed in PubChem.
